{"source": "paper PMC4336329", "about": "(PLoS ONE, 2015)", "note": "Among all 310,000 compounds or so, about 14,000 (4.5%) showed an effect of 50% or more. Effects have a minus sign here. This is one part of a sample in which strong results are shown more often than they occur.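 Further: peak tail current of the secondary pulse compared with the same well before compound.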", "data": [{"target": "human ether-à-go-go-related gene (hERG) potassium channel (human, UniProt Q12809)", "sequence (Q12809 whole entry, looked up)": "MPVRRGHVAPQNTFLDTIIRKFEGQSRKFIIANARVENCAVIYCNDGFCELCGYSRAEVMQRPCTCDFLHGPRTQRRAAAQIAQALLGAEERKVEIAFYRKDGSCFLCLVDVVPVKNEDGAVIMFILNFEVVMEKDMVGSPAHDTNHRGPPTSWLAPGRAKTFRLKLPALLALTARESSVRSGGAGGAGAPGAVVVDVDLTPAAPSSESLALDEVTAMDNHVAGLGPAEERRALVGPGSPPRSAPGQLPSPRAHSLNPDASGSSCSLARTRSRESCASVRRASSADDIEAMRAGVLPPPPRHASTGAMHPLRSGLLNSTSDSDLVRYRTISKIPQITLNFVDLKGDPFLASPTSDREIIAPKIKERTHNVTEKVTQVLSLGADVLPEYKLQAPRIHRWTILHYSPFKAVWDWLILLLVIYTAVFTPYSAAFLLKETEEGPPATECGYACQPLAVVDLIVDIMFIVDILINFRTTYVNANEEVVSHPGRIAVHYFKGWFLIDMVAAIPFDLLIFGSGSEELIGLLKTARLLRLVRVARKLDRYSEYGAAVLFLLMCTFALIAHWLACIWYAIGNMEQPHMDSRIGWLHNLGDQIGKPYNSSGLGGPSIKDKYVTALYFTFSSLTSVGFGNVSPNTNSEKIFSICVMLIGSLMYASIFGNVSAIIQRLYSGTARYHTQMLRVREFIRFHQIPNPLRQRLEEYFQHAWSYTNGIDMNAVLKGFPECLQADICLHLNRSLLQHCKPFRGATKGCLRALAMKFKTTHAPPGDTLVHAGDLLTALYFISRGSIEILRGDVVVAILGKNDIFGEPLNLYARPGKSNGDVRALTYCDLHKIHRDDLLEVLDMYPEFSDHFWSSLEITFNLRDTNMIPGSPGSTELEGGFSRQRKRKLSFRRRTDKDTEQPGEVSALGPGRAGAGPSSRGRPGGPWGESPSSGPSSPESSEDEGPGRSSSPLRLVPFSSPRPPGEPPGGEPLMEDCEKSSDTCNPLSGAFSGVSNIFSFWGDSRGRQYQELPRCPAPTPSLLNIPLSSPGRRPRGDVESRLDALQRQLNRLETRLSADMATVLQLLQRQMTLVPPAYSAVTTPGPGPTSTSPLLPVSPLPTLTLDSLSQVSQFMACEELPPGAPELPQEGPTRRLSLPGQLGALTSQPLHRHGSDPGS", "assay": "primary screen, population patch clamp on CHO cells stably expressing hERG; higher = less effect of the substance", "units": {"hERG current change (%, negative = inhibition) at 10uM": "%"}, "values": [{"smiles": "CCCCCn1c(CN2CCN(CCO)CC2)nc2c1c(=O)n(C)c(=O)n2C", "hERG current change (%, negative = inhibition) at 10uM": -17.9}, {"smiles": "CCCn1c(C(O)c2ccc(C)cc2)nc2ccccc21", "note": "(stereo not shown)", "hERG current change (%, negative = inhibition) at 10uM": 15.8}, {"smiles": "O=C(CN1CCN(c2ccccn2)CC1)Nc1ccccc1F", "hERG current change (%, negative = inhibition) at 10uM": 1.45}, {"smiles": "O=C(Cn1cc([N+](=O)[O-])cn1)Nc1ccccn1", "hERG current change (%, negative = inhibition) at 10uM": 16.1}, {"smiles": "O=C(NCC1CCCO1)C(=O)N/N=C/c1c(F)cccc1Cl", "note": "(stereo not shown)", "hERG current change (%, negative = inhibition) at 10uM": 8.04}, {"smiles": "CCc1cc(C(c2ccncc2)N2CCN(C)CC2)c(NC(=O)c2ccccc2)s1", "note": "(stereo not shown)", "hERG current change (%, negative = inhibition) at 10uM": -40.2}, {"smiles": "CCOC(=O)C1(CCCc2ccccc2)CCN(Cc2cnn(C)c2)CC1", "hERG current change (%, negative = inhibition) at 10uM": -71.6}, {"smiles": "CCOC(=O)C1(CCCc2ccccc2)CCN(Cc2cn(CC)nc2C)CC1", "hERG current change (%, negative = inhibition) at 10uM": -74.1}, {"smiles": "Cc1cccc(C)c1NC(=S)N(CCN1CCCCCC1)Cc1ccco1", "hERG current change (%, negative = inhibition) at 10uM": -34.9}, {"smiles": "COc1ccc(C(=O)NCC(=O)OCC(=O)Nc2cccc(S(=O)(=O)N3CCCC3)c2)cc1", "hERG current change (%, negative = inhibition) at 10uM": -15.8}, {"smiles": "CC(C)CC(=O)O/N=C1\\C(=O)N(Cc2ccc(Cl)cc2)c2ccc([N+](=O)[O-])cc21", "hERG current change (%, negative = inhibition) at 10uM": -36.1}, {"smiles": "CO/N=C(\\Cn1ncc(N2CCCC2)c(Cl)c1=O)c1ccc(Cl)cc1", "hERG current change (%, negative = inhibition) at 10uM": -64}, {"smiles": "CCCn1c(SCC(=O)NCc2ccco2)nnc1-c1ccncc1", "hERG current change (%, negative = inhibition) at 10uM": 19.9}, {"smiles": "O=C(N[C@@H](Cc1ccccc1)C(=O)OCC(=O)N1CCOCC1)c1cccs1", "hERG current change (%, negative = inhibition) at 10uM": -9.98}, {"smiles": "CC(c1ccccc1)C1CC(=O)N(Cc2ccco2)C1=O", "note": "(stereo not shown)", "hERG current change (%, negative = inhibition) at 10uM": 25.9}, {"smiles": "CCN(CC)c1ccc(C(=O)NC(=S)Nc2cc(S(=O)(=O)N3CCOCC3)ccc2-n2cncn2)cc1", "hERG current change (%, negative = inhibition) at 10uM": -7.1}, {"smiles": "NC(=O)C1CCN(C(=O)CN(C2CCCCC2)S(=O)(=O)c2ccc(F)cc2)CC1", "hERG current change (%, negative = inhibition) at 10uM": -13.4}, {"smiles": "COc1ccc(-n2cc3ccc([N+](=O)[O-])cc3n2)cc1", "hERG current change (%, negative = inhibition) at 10uM": 7.2}, {"smiles": "CCCc1cc(=O)oc2cc(OCC(=O)N3CCC(C(N)=O)CC3)ccc12", "hERG current change (%, negative = inhibition) at 10uM": -6.67}, {"smiles": "O=[N+]([O-])c1ccc2c3n([n+]([O-])c2c1)CCN=C3c1ccc(Cl)cc1", "hERG current change (%, negative = inhibition) at 10uM": -29.6}, {"smiles": "CC(C)Cn1nc(C(=O)Nc2cccc(S(=O)(=O)N3CCCC3)c2)c2ccccc2c1=O", "hERG current change (%, negative = inhibition) at 10uM": -7.01}, {"smiles": "O=C(O)Cc1sc(NCCc2ccccc2)nc1-c1ccc(F)cc1", "hERG current change (%, negative = inhibition) at 10uM": 3.77}, {"smiles": "C(=N\\NC1=Nc2cccc3cccc1c23)/c1cccnc1", "hERG current change (%, negative = inhibition) at 10uM": -5.08}, {"smiles": "CC(C)(C)c1ccc(S(=O)(=O)Nc2ccc(C(=O)N3CCCC3)cc2)cc1", "hERG current change (%, negative = inhibition) at 10uM": -61.9}, {"smiles": "CCOc1ccccc1NC(=O)C1CCCCN1S(=O)(=O)c1ccc(F)cc1", "note": "(stereo not shown)", "hERG current change (%, negative = inhibition) at 10uM": -2.26}, {"smiles": "Cc1ccc2c(C)c(C(=O)N3CCC(N4CCC(C(=O)NC5CC5)CC4)CC3)oc2c1", "hERG current change (%, negative = inhibition) at 10uM": -59.1}, {"smiles": "COc1ccc(CC(=O)NCC2CCCN(Cc3ccc(F)cc3F)C2)cc1", "note": "(stereo not shown)", "hERG current change (%, negative = inhibition) at 10uM": -17.5}, {"smiles": "Cc1ccc(C2=NN(S(C)(=O)=O)C(c3cccs3)C2)cc1", "note": "(stereo not shown)", "hERG current change (%, negative = inhibition) at 10uM": -4.62}, {"smiles": "CC(C)(C)c1cc(Cl)ccc1OCCOCCN1CCCC1.O=C(O)C(=O)O", "hERG current change (%, negative = inhibition) at 10uM": -45.8}, {"smiles": "Cc1ccc(C(=O)N2CCN(c3cc4c(cc3[N+](=O)[O-])n(C)c(=O)n4C)CC2)cc1", "hERG current change (%, negative = inhibition) at 10uM": -66.6}, {"smiles": "CCN1CCCC1CNC(=O)C(=O)Nc1ccc(OC)cc1", "note": "(stereo not shown)", "hERG current change (%, negative = inhibition) at 10uM": -5.95}, {"smiles": "COc1ccccc1CNC(=O)CN(C)Cc1ccc(SC)cc1", "hERG current change (%, negative = inhibition) at 10uM": -50.8}, {"smiles": "CCN(CC)C(=O)C1CCCN(Cc2cccc(F)c2)C1", "note": "(stereo not shown)", "hERG current change (%, negative = inhibition) at 10uM": 7.43}, {"smiles": "COc1ccc(CCN(C)Cc2ccc(C(=O)Nc3ccccc3)cc2)cc1OC", "hERG current change (%, negative = inhibition) at 10uM": -67.3}, {"smiles": "C#CCNC(=O)C1=C[C@@H](c2ccc(C#C)cc2)C[C@@H](OCCCCO)O1", "hERG current change (%, negative = inhibition) at 10uM": -3.88}, {"smiles": "CN(C)CCCNC(=O)c1ccc(-c2ccccc2)cc1", "hERG current change (%, negative = inhibition) at 10uM": -36.7}, {"smiles": "O=[N+]([O-])c1ccc(N2CCCCC2)c(Cl)c1N1CCCCC1", "hERG current change (%, negative = inhibition) at 10uM": 3.77}, {"smiles": "Cc1cc(OCC(=O)OC(C)(C)C)c2c3c(c(=O)oc2c1)CCC3", "hERG current change (%, negative = inhibition) at 10uM": 5.64}, {"smiles": "CCOC(=O)C1CCN(S(=O)(=O)c2ccc(CNC(=O)c3ccccc3)s2)CC1", "hERG current change (%, negative = inhibition) at 10uM": -50.3}, {"smiles": "Cc1cccc(CN2CCc3c([nH]c4ccccc34)C2C(C)(C)C)n1", "note": "(stereo not shown)", "hERG current change (%, negative = inhibition) at 10uM": 3.57}, {"smiles": "N#CCCN1CCN(C(=S)c2ccc(-c3ccc(Cl)c(Cl)c3)o2)CC1", "hERG current change (%, negative = inhibition) at 10uM": -14.1}, {"smiles": "Cc1cc(Cl)ccc1NC(=O)Cn1cncn1", "hERG current change (%, negative = inhibition) at 10uM": 14.3}, {"smiles": "COc1cc(C(=O)NCCNc2nc3ccc(C)cc3cc2C#N)cc(OC)c1OC", "hERG current change (%, negative = inhibition) at 10uM": -4.74}]}]}
